# Measurements taken from PubChem BioAssay (EPA / NIEHS).
# The source made the active and inactive calls. The calls were made as follows: active = hit-call score of the fitted dose curve at least 0.9, where 1 is the maximum; inactive = score below 0.9.
# Key:
# [1] = IUF_NPC2c_oligodendrocyte_migration_120hr: Leibniz Research Institute for Environmental Medicine (IUF) 120-hour Neural Progenitor Cell Migration Assay for Oligodendrocyte Migration (NPC2c) (AID 2284297);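 also: O4-positive oligodendrocyte migration distance divided by radial glia migration distance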
# In short: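 Human fetal cortex-derived neural progenitor spheres (0.3 mm) were plated on poly-D-lysine/laminin in N2 differentiation medium and exposed to 7 concentrations for 120 h, with half-medium renewal at day 3. Oligodendrocyte migration distance was normalized to radial glia migration, relative to DMSO.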
# [2] = IUF_NPC2a_radial_glia_migration_120hr: Leibniz Research Institute for Environmental Medicine (IUF) 120-hour Neural Progenitor Cell Migration Assay for Radial Glia Migration (NPC2a) (AID 2284298)
# In short: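 Single 0.3 mm primary human fetal-cortex (GW 16-19) NPC spheres were plated on poly-D-lysine/laminin in N2 differentiation medium and exposed from day 0 for 120 h, half-medium refreshed day 3. Migration distance came from Hoechst nuclei-density imaging, relative to DMSO.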
# [3] = read-out: Basic fibroblast growth factor (bFGF), FGF2 (gene 2247); experiment: BSK_MyoF_bFGF: BioMAP Diversity Plus: MyoF Assay for Basic fibroblast growth factor (bFGF) Biomarker Activity (AID 2284246); details: primary human lung fibroblasts
# In short: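 Chemicals are added to human lung fibroblast cultures and incubated 24 h. bFGF is then measured by ELISA, while parallel cultures receive SRB staining for total protein as a cytotoxicity check. Data are fitted upward against DMSO.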
# [4] = read-out: Collagen IV, COL4A1 (gene 1282); experiment: BSK_MyoF_CollagenIV: BioMAP Diversity Plus: MyoF Assay for Collagen IV Biomarker Activity (AID 2284247); details: primary human lung fibroblasts
# Experimental: (§1) BSK_MyoF is a cell-based, multiplexed-readout assay that uses lung fibroblasts, a human […] primary cell, with measurements taken at 24 hours after chemical dosing in a microplate: 96-well plate.BSK_MyoF_CollagenIV is an assay component measured in the BSK_MyoF assay. It measures Collagen IV antibody related to regulation of gene expression using ELISA technology.Data from the assay component BSK_MyoF_CollagenIV was analyzed at the endpoint, BSK_MyoF_CollagenIV, in the positive analysis fitting direction relative to DMSO as the negative control and baseline of activity. Using a type of binding reporter, gain or loss-of-signal activity can be used to understand protein changes. […]
# (§2) The levels of cell surface (or secreted, indicated by the prefix "s") biomarker endpoints were measured by ELISA. Overt cytotoxicity to cells in confluent adherent cultures (all systems other than the BT system) was assessed by measuring total protein levels using sulforhodamine B (SRB) staining in parallel cultures at the time of biomarker measurements, indicated as SRB endpoints. For proliferation assays for adherent cell types, individual cell types are cultured at sub-confluence and relative cell numbers quantified by SRB staining at time points optimized for each system (48 h: 3C and CASM3C systems; 72 h: BT and HDF3CGF systems; 96 h: SAg system). […] Plates were read after 6 h.
# [5] = read-out: Plasminogen activator inhibitor-1 (PAI1), SERPINE1 (gene 5054); experiment: BSK_MyoF_PAI1: BioMAP Diversity Plus: MyoF Assay for Plasminogen activator inhibitor-1 (PAI1) Biomarker Activity (AID 2284256); details: primary human lung fibroblasts;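 also: PAI-1 protein level measured by ELISA in fibroblast cultures; PAI-1 read 24 h after compound addition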
# In short: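 ELISA read-out of PAI-1 from primary human lung fibroblast cultures 24 h after dosing; gain-of-signal fit versus DMSO control.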
# [6] = read-out: Interleukin-8 (IL8), CXCL8 (gene 3576); experiment: BSK_MyoF_IL8: BioMAP Diversity Plus: MyoF Assay for Interleukin-8 (IL8) Biomarker Activity (AID 2284261); details: primary human lung fibroblasts
# Experimental: as §1, with “plate.BSK_MyoF_IL8” for “plate.BSK_MyoF_CollagenIV”, “IL-8” for “Collagen IV”, “BSK_MyoF_IL8” for “BSK_MyoF_CollagenIV”, “BSK_MyoF_IL8,” for “BSK_MyoF_CollagenIV,”
# as §2
# [7] = read-out: Decorin, DCN (gene 1634); experiment: BSK_MyoF_Decorin: BioMAP Diversity Plus: MyoF Assay for Decorin Biomarker Activity (AID 2284265); details: primary human lung fibroblasts
# In short: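 Human lung fibroblasts in the MyoF system were exposed to compound for 24 h, after which decorin was quantified by ELISA. Activity was fitted in the positive direction relative to DMSO negative control.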
# [8] = BSK_MyoF_SRB: Viability Assessment in the BioMAP Diversity Plus: MyoF Assay (AID 2284267); details: primary human lung fibroblasts;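 also: total protein by SRB absorbance in parallel cultures as cytotoxicity measure; cells assessed 24 h after compound addition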
# In short: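 Confluent human lung fibroblasts were exposed to test chemicals for 24 h. Parallel wells were then fixed in 10% TCA, stained with 0.1% sulforhodamine B and measured at 560 nm. DMSO served as baseline for curve fitting.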
# [9] = read-out: Matrix Metallopeptidase 1 (MMP1), MMP1 (gene 4312); experiment: BSK_MyoF_MMP1: BioMAP Diversity Plus: MyoF Assay for Matrix Metallopeptidase 1 (MMP1) Biomarker Activity (AID 2284268); details: primary human lung fibroblasts
# Experimental: as §1, with “plate.BSK_MyoF_MMP1” for “plate.BSK_MyoF_CollagenIV”, “[…]” for “Collagen IV”, “BSK_MyoF_MMP1” for “BSK_MyoF_CollagenIV”, “BSK_MyoF_MMP1,” for “BSK_MyoF_CollagenIV,”
# as §2
# [10] = read-out: TIMP metallopeptidase inhibitor 1 (TIMP1), TIMP1 (gene 7076); experiment: BSK_MyoF_TIMP1: BioMAP Diversity Plus: MyoF Assay for TIMP metallopeptidase inhibitor 1 (TIMP1) Biomarker Activity (AID 2284269); details: primary human lung fibroblasts
# In short: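 ELISA read-out of TIMP-1 from primary human lung fibroblast cultures 24 h after compound dosing; gain of signal relative to DMSO vehicle baseline defines activity.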
smiles,measurement,setting,value
C=CC1(C)OC(=O)N(c2cc(Cl)cc(Cl)c2)C1=O (stereo unspecified),outcome,[1],inactive
same,outcome,[2],inactive
COP(=S)(OC)Oc1nc(Cl)c(Cl)cc1Cl,outcome,[1],inactive
same,outcome,[2],inactive
CCCCOC(=O)c1ccccc1C(=O)OCCCC,outcome,[1],inactive
same,outcome,[2],inactive
COc1cnc(OC)n2nc(NS(=O)(=O)c3c(OCC(F)F)cccc3C(F)(F)F)nc12,outcome,[3],inactive
same,AC50,[4],0.024 µM (active)
same,outcome,[5],inactive
same,outcome,[6],inactive
same,outcome,[7],inactive
same,outcome,[8],inactive
same,outcome,[9],inactive
same,outcome,[10],inactive
Cc1ccc(-c2c(Cl)nc(C#N)n2S(=O)(=O)N(C)C)cc1,AC50,[1],23.9 µM (active)
same,AC50,[2],33.6 µM (active)
CCOc1cc(Oc2ccc(C(F)(F)F)cc2Cl)ccc1[N+](=O)[O-],outcome,[1],inactive
same,outcome,[2],inactive
CCCCC(CC)COC(=O)c1ccccc1C(=O)OCC(CC)CCCC (stereo unspecified),outcome,[1],inactive
same,outcome,[2],inactive
CCOC(=O)CC(SP(=S)(OC)OC)C(=O)OCC (stereo unspecified),outcome,[1],inactive
same,outcome,[2],inactive
COC(=O)N(OC)c1ccccc1COc1ccn(-c2ccc(Cl)cc2)n1,outcome,[1],inactive
same,AC50,[2],3.18 µM (active)
CC(C)(C)c1ccc(CSc2cnn(C(C)(C)C)c(=O)c2Cl)cc1,outcome,[1],inactive
same,AC50,[2],3.31 µM (active)
CN(C)C(=S)SSC(=S)N(C)C,AC50,[1],28.1 µM (active)
same,AC50,[2],47.3 µM (active)
CO/C=C(/C(=O)OC)c1ccccc1Oc1cc(Oc2ccccc2C#N)ncn1,outcome,[1],inactive
same,outcome,[2],inactive
COP(N)(=O)SC (stereo unspecified),outcome,[1],inactive
same,outcome,[2],inactive
CNC(=O)ON=CC(C)(C)SC,outcome,[1],inactive
same,outcome,[2],inactive
N#Cc1nn(-c2c(Cl)cc(C(F)(F)F)cc2Cl)c(N)c1S(=O)C(F)(F)F (stereo unspecified),outcome,[1],inactive
same,AC50,[2],18.8 µM (active)
